Measurements reported in PubChem BioAssay (Tox21).
Records with an inconclusive call do not appear. Calls of active or inactive are those of the source. Unless noted, the call rests on the fitted dose curve; in most records, active means well fitted curve in the direction sought with a large enough effect in the repeat runs; inconclusive means weak or mixed curves; inactive means no such curve, though single readings can be large; an effect the other way counts as inactive or inconclusive.

Columns and labels:
[1] = A CellTox Green Cytotoxicity Assay to monitor cytotoxicity in HepG2 cells - 0 hour (AID 1224882); further: nearly all actives have a fitted effect of over 35% in size
Procedure, shortened: (§1)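 Read-out is fluorescence of a cyanine dye excluded from live cells that stains DNA of dead HepG2 cells, with signal proportional to cytotoxicity. Plates were read at 0, 8, 16, 24, 32 and 40 h after compound addition.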

[2] = A CellTox Green Cytotoxicity Assay to monitor cytotoxicity in HepG2 cells - 32 hour (AID 1224883); further: nearly all actives have a fitted effect of over 50% in size
Procedure, shortened: as §1

[3] = A CellTox Green Cytotoxicity Assay to monitor cytotoxicity in HEK293 cells - 8 hour (AID 1224884); further: nearly all actives have a fitted effect of over 35% in size
Procedure, shortened: (§2)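 Nonlytic real-time cytotoxicity: HEK293 + CellTox Green reagent plated, 5 h preincubation, pintool compound addition (23 nL in DMSO), 37 C for 40 h, fluorescence measured at successive time points.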

[4] = qHTS RealTime-Glo MT Cell Viability Assay in HepG2 cells - 16 hour (AID 1224885); further: nearly all actives have a fitted effect of over 50% in size
Procedure, shortened: (§3)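 HepG2 suspension premixed with RealTime-Glo reagents is plated at 600 cells per well and left 5 h at 37 C/5% CO2. Compounds in DMSO then go in, and bioluminescence reflecting viable cell number is recorded over 40 h.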

[5] = qHTS RealTime-Glo MT Cell Viability Assay in HEK293 cells - 24 hour (AID 1224886); further: top concentration of the series differs between compounds; nearly all actives have a fitted effect of over 50% in size
Procedure, shortened: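 Reads taken at 0, 8, 16, 24, 32 and 40 h from the same wells. HEK293 cells (600/well) carried RealTime-Glo reagents from seeding, with compound added after a 5 h settle at 37 C.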

[6] = qHTS RealTime-Glo MT Cell Viability Assay in HEK293 cells - 8 hour (AID 1224887); further: top concentration of the series differs between compounds; nearly all actives have a fitted effect of over 50% in size
Procedure, shortened: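 Cells were seeded together with NanoLuc luciferase and a prosubstrate that viable cells reduce to a luciferase substrate. After a 5 h incubation at 37 C/5% CO2, compounds were added and luminescence was measured repeatedly during 40 h of treatment.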

[7] = A CellTox Green Cytotoxicity Assay to monitor cytotoxicity in HEK293 cells - 16 hour (AID 1224888); further: nearly all actives have a fitted effect of over 35% in size
Procedure, shortened: as §2

[8] = qHTS RealTime-Glo MT Cell Viability Assay in HepG2 cells - 0 hour (AID 1224889); further: nearly all actives have a fitted effect of over 50% in size
Procedure, shortened: as §3

[9] = A CellTox Green Cytotoxicity Assay to monitor cytotoxicity in HepG2 cells - 8 hour (AID 1224890); further: nearly all actives have a fitted effect of over 45% in size
Procedure, shortened: as §1

[10] = qHTS assay to identify small molecule antagonists of the estrogen receptor alpha (ER-alpha) signaling pathway using the BG1 cell line in the presence of 0.1 nM 17-beta-estradiol - cell viability counter screen (AID 1259241); further: nearly all actives have a fitted effect of over 40% in size
Procedure, shortened: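 CellTiter-Fluor read (30 min, 37C) on ER-alpha/ERE-luc VM7Luc4E2 cells; 22 hr compound treatment; agonist 0.1 nM E2 final; same-well multiplex.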

[11] = qHTS assay to identify small molecule antagonists of the androgen receptor (AR) signaling pathway using the MDA cell line in the presence of 0.5 nM R1881 - cell viability counter screen (AID 1259242); further: nearly all actives have a fitted effect of over 45% in size
Procedure, shortened: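 Counter screen for cytotoxicity run in the same wells as the AR antagonist reporter screen: MDA-kb2 cells were treated 16 hr with test compounds and 0.5 nM R1881, then live-cell protease activity was measured by fluorescence.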

[12] = target: Estrogen receptor (Homo sapiens) (UniProt P03372); test: qHTS assay to identify small molecule antagonists of the estrogen receptor alpha (ER-alpha) signaling pathway using the BG1 cell line in the presence of 0.1 nM 17-beta-estradiol (AID 1259244); further: nearly all actives have a fitted effect of over 50% in size
Estrogen receptor (Homo sapiens), sequence (P03372 whole entry, looked up): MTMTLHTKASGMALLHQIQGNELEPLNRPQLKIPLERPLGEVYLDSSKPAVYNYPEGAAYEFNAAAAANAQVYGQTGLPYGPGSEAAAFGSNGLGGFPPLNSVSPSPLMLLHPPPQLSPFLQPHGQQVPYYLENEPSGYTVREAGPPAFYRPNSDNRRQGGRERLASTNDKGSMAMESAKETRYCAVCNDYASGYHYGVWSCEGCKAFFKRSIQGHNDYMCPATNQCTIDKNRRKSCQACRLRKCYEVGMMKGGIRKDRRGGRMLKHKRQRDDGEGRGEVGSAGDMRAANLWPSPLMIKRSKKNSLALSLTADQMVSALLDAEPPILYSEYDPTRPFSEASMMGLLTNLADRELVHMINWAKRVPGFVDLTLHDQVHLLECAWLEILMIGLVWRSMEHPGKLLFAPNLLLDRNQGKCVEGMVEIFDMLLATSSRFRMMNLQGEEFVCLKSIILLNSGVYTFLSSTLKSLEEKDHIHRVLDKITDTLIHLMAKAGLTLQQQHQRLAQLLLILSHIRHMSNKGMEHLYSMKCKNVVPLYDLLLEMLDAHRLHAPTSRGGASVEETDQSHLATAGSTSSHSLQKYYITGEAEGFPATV
Procedure, shortened: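 Cells: VM7Luc4E2, endogenous ER-alpha, 4x ERE-luc stable. Pre-culture 5 d, phenol red-free, charcoal-stripped FBS. Plated 24 h, compound + E2 0.1 nM final, 22 h 37C/5% CO2. Readout ONE-Glo luminescence.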

[13] = qHTS assay to identify small molecule HDAC inhibitors (AID 1259364); further: top concentration of the series differs between compounds; nearly all actives have a fitted effect of over 45% in size
Procedure, shortened: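 Luminescence from a cell-permeant luminogenic class I/II HDAC substrate reports endogenous deacetylase activity in intact HCT-116 cells treated with compounds for 2 h.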

[14] = qHTS assay to identify small molecule agonists of the sonic hedgehog signaling (Shh) pathway - cell viability counter screen (AID 1259366); further: nearly all actives have a fitted effect of over 50% in size
Procedure, shortened: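 Fluorescence from CellTiter-Fluor reports live cells in this counter screen. NIH/3T3-derived Gli1-Luc reporter cells receive test compounds for 24hr at 37C; reagent goes in at 23hr.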

[15] = qHTS assay to identify small molecule antagonists of the sonic hedgehog signaling (Shh) pathway - cell viability counter screen (AID 1259367); further: nearly all actives have a fitted effect of over 55% in size
Procedure, shortened: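 NIH/3T3-derived Gli1-Luc reporter cells (2,000 per well) rested 4 hr at 37 C, then received DMSO compounds plus conditioned medium. After 23 hr of treatment, CellTiter-Fluor was added for 1 hr at 37C and fluorescence read.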

[16] = qHTS assay to identify small molecule agonists of the sonic hedgehog signaling (Shh) pathway (AID 1259368; calls by dose curve;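 further: NIH/3T3-derived 3T3Gli1-Luc cells carrying a stable Gli1-driven firefly luciferase reporter; series mostly up to about 92 µM; nearly all actives have a fitted effect of over 15% in size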)
Procedure, shortened: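 3T3Gli1-Luc (NIH/3T3 clone, stable Gli1-Luc); 4 hr pre-incubation, then cpd in DMSO 24 hr, 37 C/5% CO2; luciferase reagent 30 min RT; luminescence.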

[17] = qHTS assay to identify small molecule HDAC inhibitors - cell viability counter screen (AID 1259365)
Procedure, shortened: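 To flag cytotoxic hits, 1,500 wild-type HCT-116 cells per well, plated the day before, receive test compounds for 2hr at 37 C before CellTiter-Glo reagent and a luminescence read.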

[18] = qHTS assay to identify small molecule antagonists of the sonic hedgehog signaling (Shh) pathway (AID 1259369; calls by dose curve; further: nearly all actives have a fitted effect of over 45% in size; further: potency means the concentration at half of the fitted maximal effect)
Procedure, shortened: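 3T3Gli1-Luc, conditioned-medium-stimulated, 24hr cpd, 37C/5% CO2; Gli1-driven firefly Luc luminescence after 30min RT with luciferase reagent. Cells plated 4hr before cpd.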

[19] = qHTS assay to identify small molecule phospholipidosis (PLD) inducers (AID 1259344; active means well fitted curve in the direction sought with a large enough effect; an effect the other way counts as inactive or inconclusive)
Procedure, shortened: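 HepG2 cells on collagen I, attached 4 h at 37 C, were co-treated with compound and LipidTOX Red dye for 24 h at 37 C, then fixed with paraformaldehyde plus Hoechst 33342 and imaged by high-content microscopy for phospholipid accumulation.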

Measured: Potency

CO[C@@H]1[C@@H](O[C@@H]2O[C@H](C)[C@@H](O[C@H]3C[C@@](C)(O)[C@@H](O)[C@H](C)O3)[C@H](N(C)C)[C@H]2O)[C@@H](CC=O)C[C@@H](C)[C@@H](O[C@@H]2CC[C@H](N(C)C)[C@@H](C)O2)/C=C/C=C/C[C@@H](C)OC(=O)C[C@H]1OC(C)=O
not listed: [17] | [18] | [19]
inactive: all other assays above

CC(CN=Cc1ccccc1O)N=Cc1ccccc1O (centres undefined)
not listed: [12] | [14] | [16] | [18] | [19]
inactive: all other assays above

Cc1ccccc1CCO
not listed: [14] | [18] | [19]
inactive: all other assays above

C[C@H](N)C(=O)N[C@@H](C)C(=O)NC1[C@H]2CN(c3nc4c(cc3F)c(=O)c(C(=O)O)cn4-c3ccc(F)cc3F)C[C@@H]12 (some centres undefined)
not listed: [12] | [18] | [19]
inactive: all other assays above

OCCCO
not listed: [14] | [18] | [19]
inactive: all other assays above

CCC(=O)O[C@@H]1C[C@H]2CC[C@]1(C)C2(C)C
not listed: [12] | [19]
inactive: all other assays above

FC1(F)C(F)(F)C(F)(F)C2(F)C(F)(C1(F)F)C(F)(F)C(F)(F)C1(F)C(F)(F)C(F)(F)C(F)(F)C(F)(F)C12F (centres undefined)
not listed: [12] | [16] | [19]
inactive: all other assays above

O=C(c1ccco1)N1CCNCC1
not listed: [14] | [16] | [19]
inactive: all other assays above

CCC(C)CCCC(C)(C)O (centres undefined)
not listed: [12] | [14] | [19]
inactive: all other assays above

O=C(O)c1ccccc1[N+](=O)[O-]
not listed: [12] | [14] | [19]
inactive: all other assays above

CC(=O)CC/C=C(\C)CC/C=C(\C)CC/C=C(\C)CCC=C(C)C
not listed: [12]
inactive: all other assays above

Nc1nc(Cl)nc2c1ncn2[C@H]1C[C@H](O)[C@@H](CO)O1
active: [18] 383 nM
not listed: [12]
inactive: all other assays above

O=[N+]([O-])c1ccccc1CCO
not listed: [12] | [16] | [19]
inactive: all other assays above

C=CCCC
not listed: [14] | [19]
inactive: all other assays above

CCc1c(C)[nH]c2c1C(=O)C(CN1CCOCC1)CC2 (centres undefined)
not listed: [12] | [16] | [17]
inactive: all other assays above
